Assay outcomes deposited in PubChem BioAssay by National Center for Advancing Translational Sciences (NCATS).
In the library only some 7.9% were active in any assay of this set; here they are far more common.
HCMV antiviral = qHTS Assay for inhibitors of the human cytomegalovirus (HCMV). HFF cells, HCMV-luciferase reporter, 72 h; hits give low values. activity change, negative = inhibition, % at 57.5 µM. 410,000 tested, 4.5% active. AID 1259415, 2018; in the data active = activity change below about -60%; inconclusive = no clear call, values can overlap the other calls; inactive = above about -39%
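Luciferase read-out from HCMV-luciferase-infected HFFs (MOI 1 PFU/cell) 72 h post infection at 37C; compounds added after 16 h cell attachment; activity normalized between buffer-only basal and Salinomycin (10uM) inhibitor controls.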
FMDV inh = High Throughput Screening for Foot and Mouth Disease Virus Antivirals; FMDV antiviral cell-based qHTS; Potency, µM (series often up to 57.9 µM), for the others: at the top dose activity change, negative = inhibition, most hits filed as inhibitors; 410,000 tested, 1.2% active; calls by dose curve; tested in HEK293T cells; also: read-out not given here; potency is read from the fitted curve at half-maximal effect; nearly all actives have a fitted effect of over 45% in size
Marburg entry inh = qHTS for inhibitors of binding or entry into cells for Marburg Virus. Marburg virus pseudotyped entry inhibition, cell reporter. Potency, µM (top dose mostly 37.8 µM), for the others: at the highest dose activity change, negative = inhibition, actives largely listed as inhibitors. 300,000 tested, 1.8% active. AID 540276, 2011; calls by dose curve; tested in HEK293 cells; also: potency is read from the fitted curve at half-maximal effect
HCV inhibitor = qHTS Assay for Inhibitors of Hepatitis C Virus (HCV). Huh7.5.1 HCVcc-Cre infection, luciferase reporter, 44 h. Potency, µM (titrated, usually from 41.8 µM), without a hit: top-dose activity change, negative = inhibition, most hits filed as inhibitors. 340,000 tested, 3.4% active. AID 651820, 2012; active = well fitted inhibition curve with a large enough effect; inconclusive = small, poorly fitted or top-dose-only effect, or another doubt; inactive = no such curve, though single readings can be large or run the other way; also: potency is read from the fitted curve at half-maximal effect
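Cells (1,000/well) were plated 4 h before compound, then infected with HCVcc-Cre virus (~0.5 moi). After 44 h further culture, infection was read as luciferase luminescence following a 15 min substrate incubation at room temperature.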
Lassa entry inh = qHTS for Inhibitors of binding or entry into cells for Lassa Virus | AID 540256, 2011 | 300,000 tested, 1.2% active | Lassa virus pseudotype entry inhibition, cell reporter | Potency, µM (top dose mostly 37.9 µM), inactives show at the top dose activity change, negative = inhibition, hits mostly inhibitors; calls by dose curve; tested in HEK293 cells; also: potency is read from the fitted curve at half-maximal effect; nearly all actives have a fitted effect of over 50% in size
An asterisk follows results filed as active; u = inconclusive; x = not tested or not shown; [ ] = remark or other dose. % is scaled to controls: 0 for no effect and ±100 for the full control effect.

SMILES | HCMV antiviral | FMDV inh | Marburg entry inh | HCV inhibitor | Lassa entry inh
CCOc1ccc(CNC(=S)N/N=C/c2ccc(OC)c(OC)c2)cc1 | 3 | 8% | -72% | -12% | 2.8µM*
CCn1c(=O)c(=O)[nH]c2cc(C(=O)NC3CCCc4ccccc43)ccc21 (stereo not given) | 28 | 24% | 21µM* | u | u
COc1ccc(NC(=O)c2cn3c4c(ccc(Cl)c4c2=O)OC(C)C3)cc1OC (stereo not given) | -13 | -15% | x | x | -1%[46.1 µM]
COc1ccccc1OCCn1cc(C(=O)c2ccco2)c2ccccc21 | 61 | 25µM* | u | u | -21%
O=C(/C=C/c1ccco1)Nc1ccccn1 | 100 | 7% | u | u | u
CCOC(=O)N1CCC(Nc2c(-c3ccc(C)c(C)c3)c(=O)c2=O)CC1 | -21 | -29% | u | -26% | -15%
COC(=O)C1=C(c2ccc(-c3ccccc3)c(F)c2)C[C@@H]2CC[C@H]1N2C(=O)N1CCCCC1 | -75* | u | x | u | x
O=S(=O)(c1ccc2[nH]c3c(c2c1)CCCCC3)N1CCN(c2ccccc2)CC1 | -4 | 0% | x | x | u
COc1ccc(CN(C)C(=O)Cn2cnc3c(SC)nc(N)nc32)cc1OC | -24 | 0% | x | 4.5µM* | x
COc1cccc(N2CCN(c3ncnc4c3[nH]c3ccccc34)CC2C)c1 (stereo not given) | -102* | x | x | 10µM* | x
Cc1ccc(S(=O)(=O)NN=Cc2ccccc2Cl)cc1 | 12 | 67% | x | x | x
CN(C)c1ccc(NC(=O)Cn2cc3c(n2)CCCC3)cc1 | -99* | 35% | x | -15% | x
CC1(C)COC(/C=C/c2cccc([N+](=O)[O-])c2)=N1 | -95* | 25µM* | u | u | u
CCc1ccc(OCC2NCCc3cc(OC)c(OC)cc32)cc1 (stereo not given) | -90* | -22% | x | -2% | x
Cc1ccc(Cl)cc1N1CCN(C(=O)C2CCN(S(=O)(=O)c3c(C)nn(C)c3C)CC2)CC1 | -37 | 32µM* | u | 11µM* | u
COc1cc2nc(N(C)C)c(CNCc3nonc3C)cc2c(OC)c1OC | x | -3% | x | x | x
CN(C)c1ccc(C=c2c3ccccc3n3c2c2ccccc2[n+]3C)cc1 | -98* | 25µM* | u | 8.9µM* | 7.1µM*
COc1cc(S(N)(=O)=O)c(OC)cc1N | -40 | -23% | x | -4% | x
C=C(C)Cn1c(=O)n(CC2CS2)c2ccccc21 (stereo not given) | u | -23% | u | 4% | u
Cc1cc(C)n(-c2nc3c(c(=O)[nH]c(=O)n3C)n2Cc2ccccc2)n1 | 27 | -22% | -1% | 2µM* | -22%
O=C1CC(C(=O)N2CCN(c3ccccn3)CC2)CN1Cc1ccccc1Cl (stereo not given) | -35 | -8% | 4% | -3% | -10%
COc1ccc2c(c1)c(C(=O)N1CCN(C)CC1)c(C)n2-c1ccccc1 | 27 | 5% | 3% | 8% | -3%
Oc1ccc(/C=N/NC(=S)Nc2cccnc2)cc1O | 82 | u | u | -3% | u
S=C(N/N=C/c1ccc2ncccc2c1)Nc1cccnc1 | -71* | 14µM* | x | 0% | x
OC[C@@H]1CN(Cc2ccco2)C[C@H](n2cnc3c(NCc4ccncc4)ncnc32)O1 | 7 | -10% | x | x | x
SMILES | HCMV antiviral | FMDV inh | Marburg entry inh | HCV inhibitor | Lassa entry inh
CCCCCCC(C)(C)c1ccc([C@@H]2C[C@H](O)CC[C@H]2CCCO)c(O)c1 | 28 | u | 13µM* | u | u
CC(C)=C1SC(N2CCN(c3ccc(C)cc3)CC2)=NC1=O | -38 | 0% | 3% | 19% | -5%
Cc1cc(NC(=O)CSc2nc3c(c(=O)n(C)c(=O)n3C)n2C(C)C)no1 | 47 | -25% | 1% | 0% | -24%
CC(=O)c1c(C)n(-c2ccccc2)c2ccc(O)cc12 | -64* | -29% | 14% | u | 2%
CCn1c(=O)cc(SCC(=O)NCCc2ccc(OC)cc2OC)c2ccccc21 | 8 | -8% | -16%[46.1 µM] | x | -27%[46.1 µM]
COc1cc(CN2CCC3(CCC(CNC(=O)c4ccco4)O3)CC2)cc(OC)c1 (stereo not given) | x | -9% | x | x | x
COC(=O)C1=C(c2ccc(-c3ccccc3)c(F)c2)C[C@@H]2CC[C@H]1N2C(=O)N1CCc2cc(OC)c(OC)cc2C1 | -18 | u | x | u | x
COc1cc2c(cc1OC)C(Cc1ccc(O)cc1)NCC2 (stereo not given) | -79* | -23% | u | -3% | -1%
COc1cc(CNCCO)cc(Br)c1OCc1cccs1 | u | -28% | u | -10% | -15%
CC12CC3CC(C)(C1)CC(N)(C3)C2 | u | -26% | 13µM* | 20% | u
COCCCNCCCOc1ccc(C)cc1Br | -63* | -8% | u | -25% | u
COc1ccccc1NC(=O)CSc1ncc2c(n1)-c1cc(Cl)ccc1N(Cc1ccccc1)S2(=O)=O | -19 | 13% | x | x | -2%[46.1 µM]
CCOC(=O)c1ccc(NC(=O)CCc2c(C)nc3nc[nH]n3c2=O)cc1 | 9 | 13% | -3%[46.1 µM] | x | -23%[46.1 µM]
CN(CC(=O)NCCCc1ccccc1)S(=O)(=O)c1ccc(Br)cc1 | -4 | -26% | -2% | 6% | -4%
Cc1cccc(Nc2nnc(SCC(=O)Nc3cccc(S(=O)(=O)N4CCCCC4)c3)s2)c1 | -8 | 0% | u | 13µM* | u
CCC1Sc2ccc(S(=O)(=O)Nc3ccc(OC)c(OC)c3)cc2NC1=O (stereo not given) | -76* | -21% | u | 10µM* | u
CN(C)C(CNC(=O)c1ccc2c(=O)n(-c3ccccc3F)c(=S)[nH]c2c1)Cc1ccccc1 (stereo not given) | 56 | -12% | u | 2.2µM* | 0%
OCCN1CCN(C2CCC(c3ccc(F)cc3)c3ccc(F)cc32)CC1 (stereo not given) | u | u | 4µM* | 4µM* | u
O=C(C1CCN(S(=O)(=O)c2cccnc2)CC1)N1CCN(c2ccccc2Cl)CC1 | -2 | u | -3% | -5% | 2%
CC(CCc1ccccc1)NC(=O)C(Cc1ccccc1)NC(N)=O (stereo not given) | -9 | -10% | 1%[46.1 µM] | 8% | 0%
Cc1cc(OCCn2cc(C(=O)c3ccco3)c3ccccc32)ccc1Cl | -4 | -16% | u | x | -23%[46.1 µM]
CC(C)=CCCC(C)=CCON=C1C[C@@H](O)[C@@H](O)[C@@H]2[C@H]3C(=O)N(Cc4ccc5c(c4)OCO5)C(=O)[C@@H]3CC[C@@H]12 | x | x | -44%[14.2 µM] | x | -1%[14.3 µM]
Oc1ccc2c(c1)OCC1(O)Cc3cc(O)c(O)cc3C21 (stereo not given) | -6 | -28% | x | 25µM* | x
COc1ccc(-c2nc(SC)n(C)c(=O)c2C#N)cc1OC | -61* | -2% | -11%[46.1 µM] | 14% | 3%
COc1ccc2c(c1)OC(C)CN(CCNC(=O)c1cccc(N3CCNC3=O)c1)C2 (stereo not given) | x | 4% | x | x | x
CCCOC(=O)c1ccc(Nc2nc3ccccc3nc2-n2nc(C)cc2C)cc1 | 3 | -10% | -25%[46.1 µM] | x | 14%[46.1 µM]
OC[C@@H]1CN(Cc2ccco2)C[C@H](n2cnc3c(NCc4ccc(F)cc4)ncnc32)O1 | -69* | 4% | x | x | x
O=C(Oc1ccnc2cc(Cl)ccc12)N1CCCCCC1 | -101* | -16% | u | u | u
